ATXN2 expr inh: ATXN2 expression inhibition. HEK-293 ATXN2-luciferase reporter, luminescence, 24 h. Potency, µM (doses to about 57 µM), for inactives: at the highest dose activity change, negative = inhibition, usual class: inhibitors. 360,000 tested, 0.72% active. AID 1745845; also: % is scaled to controls: 0 for no effect and ±100 for the full control effect; nearly all actives have a fitted effect of over 55% in size
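ATXN2-luciferase reporter cells (luciferase flanked by upstream and downstream ATXN2 gene portions) were treated 24 h at 37 °C with compounds at up to 57 uM. SteadyGlo luminescence gave expression; GF-AFC fluorescence gave viability.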
TGFb SMAD3 inh: blocks TGF-b signaling; HepG2 CAGA-GFP TGF-b/SMAD3 reporter, GFP fluorescence, 18 h; TGF-beta stimulated, 500 pg/mL final; Potency, µM (titrated, usually from 46.1 µM), without a hit: at the top dose activity, negative = inhibition, hits mostly inhibitors; 410,000 tested, 1.2% active; AID 588855; also: % is scaled to controls: 0 for no effect and ±100 for the full control effect; nearly all actives have a fitted effect of over 65% in size
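Inhibition of TGF-beta-driven CAGA-GFP reporter expression in HEPG2 cells is measured by cellular GFP fluorescence after 18 h stimulation with 500 pg/mL recombinant TGF-beta in 1% FBS medium at 37 degrees C.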
Gal4-VP16 FLuc: counter-screen for ROR gamma inhibitors: Gal4-VP16 reporter; 310,000 tested, 3.5% active; Drosophila S2 Gal4-VP16 UAS-luciferase, luminescence, 20 h; AID 2546; Potency, µM (series often up to 53.6 µM), for the others: top-dose activity, negative = inhibition, most hits filed as inhibitors;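 also: Gal4-VP16 expression switched on by copper sulfate through the metallothionein promoter; % is scaled to controls: 0 for no effect and ±100 for the full control effect; nearly all actives have a fitted effect of over 50% in size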
S2 tox: reduces viability in counter-screen for ATXN expression inhibitors; Potency, µM (series often up to 56.7 µM), actives largely listed as cytotoxic; 400,000 tested, 0.49% active; S2 cells (HEK-293 line with an ATXN2-luciferase reporter) viability, CellTiter-Fluor protease fluorescence, 24 h; also: nearly all actives have a fitted effect of over 40% in size
RORg inh: ROR gamma (mouse) transcription inhibition; P51450; Drosophila S2 Gal4-RORgamma UAS-luciferase reporter, 20 h; Potency, µM (series often up to 53.6 µM), inactives show at the top dose activity change, negative = inhibition, usual class: inhibitors; 310,000 tested, 5.4% active; also: % is scaled to controls: 0 for no effect and ±100 for the full control effect; nearly all actives have a fitted effect of over 60% in size
Target sequence (P51450 whole entry, looked up, the tested form may be a part): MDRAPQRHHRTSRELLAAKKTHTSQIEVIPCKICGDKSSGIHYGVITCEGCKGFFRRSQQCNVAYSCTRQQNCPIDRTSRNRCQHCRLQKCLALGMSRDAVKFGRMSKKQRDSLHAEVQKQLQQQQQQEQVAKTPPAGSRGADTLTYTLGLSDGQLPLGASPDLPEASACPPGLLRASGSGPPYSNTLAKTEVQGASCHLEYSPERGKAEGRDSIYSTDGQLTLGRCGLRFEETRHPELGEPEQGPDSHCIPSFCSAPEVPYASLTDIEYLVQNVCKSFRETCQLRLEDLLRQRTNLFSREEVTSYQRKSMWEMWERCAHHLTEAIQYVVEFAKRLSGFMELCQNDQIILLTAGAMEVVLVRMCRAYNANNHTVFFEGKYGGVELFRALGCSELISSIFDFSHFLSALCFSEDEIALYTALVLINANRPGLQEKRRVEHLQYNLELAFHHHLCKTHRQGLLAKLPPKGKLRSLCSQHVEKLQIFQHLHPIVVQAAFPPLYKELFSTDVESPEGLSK
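Stable Schneider cell line, Gal4 DNA-binding domain fused to ROR gamma, UAS-luciferase. Cmpd 1 hr RT → CuSO4 700 uM final → 20 hr RT → luciferase reagent 10 min → luminescence.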
HepG2 tox: kills HepG2 cells in TGF-b inhibitor counter-screen | HepG2 CAGA-GFP viability, ATP luminescence, 18 h | Potency, µM (top dose mostly 46.1 µM), inactives show at the highest dose activity change, negative = cytotoxicity, actives largely listed as cytotoxic | 410,000 tested, 0.76% active
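HepG2 CAGA-GFP cells (1000/well, DMEM with 1% FBS) received compound, then TGF-beta at 500 pg/mL final, and were incubated 18 hours at 37 degrees C. Viability was read by CellTiter-Glo luminescence. Media-only wells were set as complete cell-killing and DMSO as no toxicity.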
Numbers without * were called inactive; i = inactive; ? = inconclusive; . = no result given; ! = not confirmed by another sample; [ ] = dose if it differs, or a comment. Hits are enriched below; roughly 6.3% of the tested compounds scored in any of these assays. Calls follow the shape of the dose curve; as a rule, active = well fitted curve in the direction sought with a large enough effect; inconclusive = small, poorly fitted or top-dose-only effect, or another doubt; inactive = no such curve, though single readings can be large; an effect the other way counts as inactive or inconclusive. Potency is read from the fitted curve at half-maximal effect.

SMILES	ATXN2 expr inh	TGFb SMAD3 inh	Gal4-VP16 FLuc	S2 tox	RORg inh	HepG2 tox
O=C(CCCN1C(=O)/C(=C/c2cccc(Br)c2)SC1=S)Nc1ccccn1	10µM*	-11.9%	-2.2%[0.365 µM]	?	?	-17.7%
C[N+]1(CC(=O)c2ccc(Oc3ccc(C(=O)C[N+]4(C)CCOCC4)cc3)cc2)CCOCC1	.	-6.3%	.	.	.	-6.3%
COc1ccc(-c2nc(CS(=O)CC(=O)NCCc3ccccc3)c(C)o2)cc1OC (configuration not stated)	.	-10.4%	.	.	.	-22.3%
COc1ccc(-c2cc3nc(CCl)[nH]c(=O)c3s2)cc1	12.6µM*	?	10µM*	i	?	22.4µM*
COc1ccc(C(=O)NC(=S)Nc2ccccc2N2CCOCC2)cc1Br	-0.5%	0.3%	6.31µM*	i	6.31µM*	-33.3%
CN(C(=O)CCc1nnc(CCCCc2ccccc2)o1)C1CC(C)(C)NC(C)(C)C1	-24.3%	-0.6%	4.47µM*	i	2µM*	-8.8%
COc1ncc2nc(-c3cc(F)cc(F)c3)c(=O)n(CCc3ccccc3)c2n1	.	.	-9.1%	.	-4.3%	.
Cc1nc2ccc(NC(=S)NC3CCCCC3)cc2nc1C	.	-11.8%	-6.6%[10 µM]	.	5.01µM*	-11.3%
CC1=CN2C(=N)/C(=C/c3cn(CCCOc4ccccc4C)c4ccccc34)C(=O)N=C2S1	2.5%	0.0%	?	i	?	-0.6%
c1ccc(-c2nnc3sc(-c4ccncc4)nn23)cc1	-4.1%	-5.0%	5.7%	i	-14.1%	-3.8%
COc1ccc(C(=O)CC(=O)C(=O)Nc2cc(Cl)c(OC)cc2OC)cc1	.	0.1%	-5.7%	i	?	-2.9%
COCCNc1nc(=S)[nH]c2cc(OC)c(OC)cc12	-2.6%	-2.9%	-4.1%	i	-19.4%	3.1%
O=C(CNC(=O)C1CCCCC1)OCC(=O)c1ccc2c(c1)CCC2	.	-3.5%	.	.	.	-7.8%
COCC1CCCN(c2nc(CN3CCN(C(=O)c4ccco4)CC3)nc3ccccc23)C1 (configuration not stated)	.	.	.	i	.	.
Cc1c(CN2CCOc3c(O)cc(-c4nc5ccccc5s4)cc3C2)cnn1C	.	.	.	i	.	.
CCC(C)[C@H]1COCCS(=O)(=O)N1Cc1ccc(Cl)cc1Cl (some centres not stated)	-9.4%	10µM*!	-3.1%	i	-31.6%	-31.7%
CCOc1ccc(C(=O)NC(=S)Nc2ccccc2N2CCOCC2)cc1Br	6.8%	-15.2%	4.47µM*	i	3.16µM*	9.8%
COC(=O)N1CCC2(CCN(C(=O)Nc3cccc(F)c3)CC2)CC1	.	.	-4.3%	.	28.2%	.
CCc1cccc(NC(=O)CS(=O)Cc2nc(-c3ccc(C)cc3)oc2C)c1 (configuration not stated)	-18.7%	-33.8%	-3.5%	?	11.2µM*	-30.3%
N#CC(=C1C=CC(=NO)C(Cl)=C1)c1ccccc1	0.0%	11.2µM*	.	i	.	-61.9%
O=c1[nH]nc(CNc2ccc(O)cc2)c2ccccc12	-7.7%	?	-24.0%	i	-43.9%	10µM*
Cc1cccc(Cl)c1NC(=O)N1CCCN(c2nc3ccc(Cl)cc3s2)CC1	.	14.1µM*	-5.6%	?	?	-62.9%
Cn1cc(/C=C2\SC(=O)NC2=S)c2ccccc21	-0.9%[11.3 µM]	-13.1%	6.31µM*	?	2.51µM*	-18.0%
Cn1ccnc1C(O)(c1nnc(-c2ccccc2)o1)C(F)(F)F (configuration not stated)	-17.3%	-2.1%	?	i	7.08µM*	8.0%
Cc1ccc2c(c1)nnn2C1CCN(S(=O)(=O)c2ccc(C(=O)N3C(C)CCCC3C)cc2)CC1 (configuration not stated)	?	?	15.8µM*	?	?	-6.2%
SMILES	ATXN2 expr inh	TGFb SMAD3 inh	Gal4-VP16 FLuc	S2 tox	RORg inh	HepG2 tox
CCCCc1ccc(NC(=S)Nc2ccc(Cl)c(S(=O)(=O)N(C)C)c2)cc1	?	-32.1%	?	i	11.2µM*	-30.1%
COc1cccc(NC(=S)N2C3CCCC2CC(NC(=O)C2CC2)C3)c1 (configuration not stated)	-6.3%	1.4%	-14.8%	i	0.2%	4.7%
CCCNC(=O)Cn1nc(-c2ccc(OC)cc2)c2cnc3ccc(F)cc3c21	10.2%	-11.6%	.	i	.	-4.8%
Cc1ccccc1C(=O)N(Cc1nc2ccccc2c(=O)[nH]1)C1CCCC1	-4.5%	-13.1%	-1.3%	i	?	-7.3%
CN1C2CCC1/C(=C\c1ccccc1)C(=O)/C2=C\c1ccccc1	25.1µM*	0.3%	-6.7%	?	-22.5%	-24.7%
CCOCCCNC(=S)N1CCCN(c2nc3c(C)c(C)ccc3cc2C#N)CC1	?	?	1.2%	?	7.4%	-16.5%
Cc1ncc2c(c1CNS(=O)(=O)N(C)C)CCN(C(=O)/C=C/c1ccccc1)C2	.	.	.	i	.	.
Cc1ccccc1OCCOc1ccccc1C=C(C#N)C#N	.	.	?	.	26.8%	.
CCOC(=O)C1=C(CSc2nc3ccccc3s2)NC(=O)NC1c1ccc(OC)cc1 (configuration not stated)	?	?	-11.9%	?	?	-52.5%
CCN1C(=O)c2ccccc2C1Nc1ccc(OCCN2CCCCC2)cc1 (configuration not stated)	3.8%	.	.	i	.	.
COc1ccc(CCN(C)C(=S)Nc2ccc(SC(F)F)cc2)cc1OC	-15.8%	-0.6%	?	i	20µM*	-17.9%
CCN1CCc2c(C#N)c(N3CCOCC3)nc(NCc3ccccc3)c2C1	3.8%	?	2.4%	i	-2.3%	1.8%
Cc1ccc([N+](=O)[O-])cc1NC(=O)CCSc1ccc(Cl)cc1	-21.4%	-6.3%	-7.0%[0.365 µM]	?	-44.6%	-3.2%
O=C(/C=C/Nc1ccccc1F)c1ccc(Br)cc1	45.8%	1.8%	?	i	10µM*	-60.4%
CC(C)(C)c1ccc(NC(=O)c2ccsc2)cc1	52.7%	0.0%	7.94µM*	i	-28.0%	-116.2%
O=C1N/C(=N/N=C/c2ccc(O)cc2)SC1Cc1ccccc1 (configuration not stated)	6.6%	-4.9%	-16.8%	i	-32.8%	-5.9%
CCCn1c(=S)[nH]c2cc(C(=O)N3CCCC(C(=O)OCC)C3)ccc2c1=O (configuration not stated)	-16.3%	-25.6%	?	i	11.2µM*	-8.8%
Cc1ccc(C)c(N2CCN(c3c(CN4CCCC4)c(=O)oc4ccccc34)CC2)c1	-2.5%	23.7%	.	i	.	0.2%
CCNC(=S)Nc1ccccc1-c1ccccc1	2.3%	7.7%	11.2µM*	i	8.91µM*	4.8%
Cc1cc(C(=O)N/N=C/c2cc(Cl)cc([N+](=O)[O-])c2O)c2ccccc2n1	?	-19.6%	11.2µM*	i	1.58µM*	3.6%
CCCCCc1cc(=O)oc2c(C(CCN(CC)CC)c3cc(OC)c(OC)c(OC)c3)c(OC)cc(OC)c12 (configuration not stated)	?	?	?	31.6µM*	?	17.8µM*
S=c1[nH]nc(CCc2ccccc2)n1-c1ccc(Cl)cc1	-5.0%	7.3%	?	i	1.78µM*	1.8%
CCOC(=O)c1c(C)n(O)c2ccc(Cl)cc2c1=O	-0.4%	2.9%	15.8µM*	.	?	-8.6%
COC(=O)c1c(-c2cccs2)csc1NC(=O)COc1ccc(C(C)(C)C)cc1	-3.5%	-10.3%	.	i	.	-9.6%
